{"source": "the supplement of paper PMC8728848", "binders": {"B1": {"name": "rCnSL-proA (Clitocybe nebularis) (protein)", "chain": "AAFFSLVVLLALLPFGIHASALPSTELTPRVNPNLPGPNDVFVGFRGTNNIVGAIYEKDGIKDTPLNNGADAEMGPGSYITDGLFTARIFASGSAGNNPGTTATVCKIYASGVQWRGAPKGYIPVAYFGNGPTAEQRRQTYLRTLGLPGTAIRFGNLNTNPGQGPTAPRQMVVPPGPLRSLLKASCFPAADTRLPQTLHYFEKRVDWNIITAADSQTWGH"}}, "assay_in_all_cases": "glycan array binding signal (z-score within array); higher = stronger binding", "conditions_in_all_cases": "glycan notation: IUPAC condensed, linker removed", "key": {"Fuc(a1-2)Gal(b1-3)GalNAc": {"target": "Fuc(a1-2)Gal(b1-3)GalNAc", "in_short": "(§1)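 Glycan array data came from 3228 arrays in the Consortium for Functional Glycomics database, and only arrays with an available protein sequence were kept. Glycan names were put into IUPAC-condensed notation, and columns mapping to the same glycan were averaged. The binding signal is a within-array Z-score, averaged across arrays of one protein sequence run at different concentrations or buffers and across linkers. A negative Z-score can be read as non-binding.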"}, "Fuc(a1-2)Gal(b1-3)GlcNAc": {"target": "Fuc(a1-2)Gal(b1-3)GlcNAc", "in_short": "as §1"}, "[1]": {"target": "Fuc(a1-2)Gal(b1-3)[Fuc(a1-4)]GlcNAc(b1-2)Man(a1-3)[Fuc(a1-2)Gal(b1-3)[Fuc(a1-4)]GlcNAc(b1-2)Man(a1-3)]Man(b1-4)GlcNAc(b1-4)GlcNAc", "in_short": "as §1"}, "[2]": {"target": "Fuc(a1-2)Gal(b1-3)[Fuc(a1-4)]GlcNAc(b1-3)[Fuc(a1-3)[Gal(b1-4)]GlcNAc(b1-6)]Gal(b1-4)Glc", "in_short": "as §1"}, "Fuc(a1-2)Gal(b1-4)Glc": {"target": "Fuc(a1-2)Gal(b1-4)Glc", "in_short": "as §1"}, "[3]": {"target": "Fuc(a1-2)Gal(b1-4)[Fuc(a1-3)]GlcNAc(b1-3)[Neu5Ac(a2-6)Gal(b1-4)GlcNAc(b1-6)]Gal(b1-4)Glc", "in_short": "as §1"}, "[4]": {"target": "Fuc(a1-2)Gal6S(b1-4)Glc6S", "in_short": "as §1"}, "[5]": {"target": "Fuc(a1-2)[Gal(a1-3)]Gal(b1-3)GalNAc(b1-3)Gal(a1-4)Gal(b1-4)Glc", "in_short": "as §1"}, "[6]": {"target": "Fuc(a1-2)[Gal(a1-4)]Gal(b1-4)GlcNAc", "in_short": "as §1"}, "[7]": {"target": "Fuc(a1-2)[GalNAc(a1-3)]Gal(b1-3)GlcNAc", "in_short": "as §1"}, "[8]": {"target": "Fuc(a1-2)[GalNAc(a1-3)]Gal(b1-4)GlcNAc", "in_short": "as §1"}, "[9]": {"target": "Fuc(a1-2)[GalNAc(a1-3)]Gal(b1-4)GlcNAc(b1-2)Man", "in_short": "as §1"}, "[10]": {"target": "Fuc(a1-3)[Gal(b1-4)]GlcNAc(b1-6)GalNAc", "in_short": "as §1"}, "[11]": {"target": "Fuc(a1-3)[Gal(b1-4)]GlcNAc6S", "in_short": "as §1"}, "[12]": {"target": "Gal(a1-3)Gal(b1-4)GlcNAc(b1-3)GalNAc", "in_short": "as §1"}, "[13]": {"target": "Gal(a1-3)Gal(b1-4)[Fuc(a1-3)]GlcNAc(b1-2)Man(a1-3)[Gal(a1-3)Gal(b1-4)[Fuc(a1-3)]GlcNAc(b1-2)Man(a1-6)]Man(b1-4)GlcNAc(b1-4)GlcNAc", "in_short": "as §1"}, "Gal(a1-4)Gal(b1-4)Glc": {"target": "Gal(a1-4)Gal(b1-4)Glc", "in_short": "as §1"}, "[14]": {"target": "Gal(b1-3)GlcNAc(b1-3)Gal(b1-4)Glc", "in_short": "as §1"}, "[15]": {"target": "Gal(b1-3)GlcNAc(b1-3)Gal(b1-4)[Fuc(a1-3)]GlcNAc(b1-6)[Gal(b1-3)GlcNAc(b1-3)]Gal(b1-4)Glc", "in_short": "as §1"}, "[16]": {"target": "Gal(b1-3)[Neu5Ac(a2-6)]GlcNAc(b1-4)Gal(b1-4)Glc", "in_short": "as §1"}, "[17]": {"target": "Gal(b1-4)GlcNAc(a1-6)Gal(b1-4)GlcNAc", "in_short": "as §1"}, "[18]": {"target": "Gal(b1-4)GlcNAc(b1-2)[Gal(b1-4)GlcNAc(b1-4)]Man(a1-3)[Gal(b1-4)GlcNAc(b1-2)Man(a1-6)]Man(b1-4)GlcNAc(b1-4)GlcNAc", "in_short": "as §1"}, "[19]": {"target": "Gal(b1-4)GlcNAc(b1-3)Gal(b1-4)GlcNAc(b1-2)Man(a1-3)[Gal(b1-4)GlcNAc(b1-3)Gal(b1-4)GlcNAc(b1-2)Man(a1-6)]Man(b1-4)GlcNAc(b1-4)GlcNAc", "in_short": "as §1"}, "[20]": {"target": "Gal(b1-4)GlcNAc(b1-3)Gal(b1-4)GlcNAc(b1-3)Gal(b1-4)GlcNAc(b1-2)Man(a1-3)[Gal(b1-4)GlcNAc(b1-3)Gal(b1-4)GlcNAc(b1-3)Gal(b1-4)GlcNAc(b1-2)Man(a1-6)]Man(b1-4)GlcNAc(b1-4)GlcNAc", "in_short": "as §1"}, "[21]": {"target": "Gal(b1-4)GlcNAc(b1-3)Gal(b1-4)GlcNAc(b1-3)Gal(b1-4)GlcNAc(b1-2)[Gal(b1-4)GlcNAc(b1-3)Gal(b1-4)GlcNAc(b1-3)Gal(b1-4)GlcNAc(b1-6)]Man(a1-6)[Gal(b1-4)GlcNAc(b1-3)Gal(b1-4)GlcNAc(b1-3)Gal(b1-4)GlcNAc(b1-2)Man(a1-3)]Man(b1-4)GlcNAc(b1-4)[Fuc(a1-6)]GlcNAc", "in_short": "as §1"}, "[22]": {"target": "Gal(b1-4)GlcNAc(b1-3)Gal(b1-4)GlcNAc(b1-3)Gal(b1-4)GlcNAc(b1-3)Gal(b1-4)GlcNAc(b1-2)[Gal(b1-4)GlcNAc(b1-3)Gal(b1-4)GlcNAc(b1-3)Gal(b1-4)GlcNAc(b1-3)Gal(b1-4)GlcNAc(b1-6)]Man(a1-6)[Gal(b1-4)GlcNAc(b1-3)Gal(b1-4)GlcNAc(b1-3)Gal(b1-4)GlcNAc(b1-3)Gal(b1-4)GlcNAc(b1-2)Man(a1-3)]Man(b1-4)GlcNAc(b1-4)[Fuc(a1-6)]GlcNAc", "in_short": "as §1"}, "[23]": {"target": "Gal(b1-4)GlcNAc(b1-3)Gal(b1-4)GlcNAc(b1-3)Gal(b1-4)GlcNAc(b1-3)Gal(b1-4)GlcNAc(b1-3)Gal(b1-4)GlcNAc(b1-2)[Gal(b1-4)GlcNAc(b1-3)Gal(b1-4)GlcNAc(b1-3)Gal(b1-4)GlcNAc(b1-3)Gal(b1-4)GlcNAc(b1-3)Gal(b1-4)GlcNAc(b1-6)]Man(a1-6)[Gal(b1-4)GlcNAc(b1-3)Gal(b1-4)GlcNAc(b1-3)Gal(b1-4)GlcNAc(b1-3)Gal(b1-4)GlcNAc(b1-3)Gal(b1-4)GlcNAc(b1-2)Man(a1-3)]Man(b1-4)GlcNAc(b1-4)[Fuc(a1-6)]GlcNAc", "in_short": "as §1"}}, "note": "This excerpt belongs to a sample that is enriched for the strongest signals.", "data": [{"binder": "B1", "values": [{"measurement": "glycan array binding signal (z-score)", "setting": "Fuc(a1-2)Gal(b1-3)GalNAc", "value": -0.318}, {"measurement": "glycan array binding signal (z-score)", "setting": "Fuc(a1-2)Gal(b1-3)GlcNAc", "value": -0.622}, {"measurement": "glycan array binding signal (z-score)", "setting": "[1]", "value": 6}, {"measurement": "glycan array binding signal (z-score)", "setting": "[2]", "value": -0.573}, {"measurement": "glycan array binding signal (z-score)", "setting": "Fuc(a1-2)Gal(b1-4)Glc", "value": -0.272}, {"measurement": "glycan array binding signal (z-score)", "setting": "[3]", "value": -0.085}, {"measurement": "glycan array binding signal (z-score)", "setting": "[4]", "value": -0.281}, {"measurement": "glycan array binding signal (z-score)", "setting": "[5]", "value": -0.278}, {"measurement": "glycan array binding signal (z-score)", "setting": "[6]", "value": 0.128}, {"measurement": "glycan array binding signal (z-score)", "setting": "[7]", "value": 0.497}, {"measurement": "glycan array binding signal (z-score)", "setting": "[8]", "value": -0.387}, {"measurement": "glycan array binding signal (z-score)", "setting": "[9]", "value": -0.723}, {"measurement": "glycan array binding signal (z-score)", "setting": "[10]", "value": 0.153}, {"measurement": "glycan array binding signal (z-score)", "setting": "[11]", "value": 0.115}, {"measurement": "glycan array binding signal (z-score)", "setting": "[12]", "value": -0.161}, {"measurement": "glycan array binding signal (z-score)", "setting": "[13]", "value": 3.75}, {"measurement": "glycan array binding signal (z-score)", "setting": "Gal(a1-4)Gal(b1-4)Glc", "value": -0.307}, {"measurement": "glycan array binding signal (z-score)", "setting": "[14]", "value": -0.329}, {"measurement": "glycan array binding signal (z-score)", "setting": "[15]", "value": 0.293}, {"measurement": "glycan array binding signal (z-score)", "setting": "[16]", "value": -0.459}, {"measurement": "glycan array binding signal (z-score)", "setting": "[17]", "value": 3.94}, {"measurement": "glycan array binding signal (z-score)", "setting": "[18]", "value": 0.465}, {"measurement": "glycan array binding signal (z-score)", "setting": "[19]", "value": 5.99}, {"measurement": "glycan array binding signal (z-score)", "setting": "[20]", "value": 4.45}, {"measurement": "glycan array binding signal (z-score)", "setting": "[21]", "value": 4.11}, {"measurement": "glycan array binding signal (z-score)", "setting": "[22]", "value": 4.64}, {"measurement": "glycan array binding signal (z-score)", "setting": "[23]", "value": 3.94}]}]}
